This passage reports inhibition results from ChEMBL document CHEMBL3433997, “St. Jude Leishmania screening dataset” (2016).

In general, inhibition refers to the relative decrease from the control value, in per cent.

What all share (type): functional
The target of assay [1] is Solute carrier family 2, facilitated glucose transporter member 1 (Homo sapiens) (UniProt P11166). The assay can be described thus: ST_JUDE_LEISH: Cytotoxicity at 2uM final concentration against transgenic Leishmania Mexicana promastigotes LmGLUT1 that are glucose transport deficient and complemented with the human glucose transporter GLUT1. Activity is measured by DNA content using SYBR green in vitro.

Assay [2] has as its target Hexose transporter 1 (Plasmodium falciparum) (UniProt O97467). The assay can be described thus: ST_JUDE_LEISH: Cytotoxicity at 2uM final concentration against transgenic Leishmania Mexicana promastigotes LmPfHT that are glucose transport deficient and complemented with the Plasmodium falciparum hexose transporter. Activity is measured by DNA content using SYBR green in vitro.

For assay [3], the target named is Glucose transporter (Leishmania mexicana) (UniProt O61059). The assay can be described thus: ST_JUDE_LEISH: Cytotoxicity at 2uM final concentration against transgenic Leishmania Mexicana promastigotes LmGT2 that are glucose transport deficient and complemented with the L. Mexicana glucose transporter 2. Activity is measured by DNA content using SYBR green in vitro.

Sequence of Solute carrier family 2, facilitated glucose transporter member 1 (Homo sapiens) (P11166 whole entry): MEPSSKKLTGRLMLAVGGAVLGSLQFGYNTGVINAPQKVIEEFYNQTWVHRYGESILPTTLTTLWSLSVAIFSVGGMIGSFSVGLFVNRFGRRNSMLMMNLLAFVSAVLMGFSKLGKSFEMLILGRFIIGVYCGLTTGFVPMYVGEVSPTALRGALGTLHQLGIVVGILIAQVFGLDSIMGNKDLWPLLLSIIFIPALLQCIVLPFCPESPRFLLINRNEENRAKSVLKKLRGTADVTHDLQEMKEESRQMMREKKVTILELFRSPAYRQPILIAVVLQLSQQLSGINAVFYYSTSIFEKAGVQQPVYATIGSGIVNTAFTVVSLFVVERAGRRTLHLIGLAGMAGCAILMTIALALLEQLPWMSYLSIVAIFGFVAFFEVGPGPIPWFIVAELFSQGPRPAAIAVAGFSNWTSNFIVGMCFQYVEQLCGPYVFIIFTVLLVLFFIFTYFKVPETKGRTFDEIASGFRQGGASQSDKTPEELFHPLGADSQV

In the case of `C[C@@H]1CC[C@H](NC(=O)[C@H](CC2CCCC2)NC(=O)N2CCNCC2)C(=O)CN1S(=O)(=O)c1ccccn1`, the inhibition was 1.44% in assay [1], 0.17% in assay [2] and -0.32% in assay [3].

For `N#Cc1ccc(NC(=O)c2ccc(C(=O)NCCCCN3CCC(c4ccc5c(c4OCCOC4CCCCO4)CCCC5)CC3)cc2)cc1` (stereo not drawn), the inhibition amounted to 0.68% in assay [1], 2.54% in assay [2] and 0.27% in assay [3].

Take `O=S(=O)(NC1CCN(c2ccnc3cc(Cl)ccc23)C1)c1cccc(F)c1` (stereo not drawn): the results for the inhibition in assay [1], in assay [2] and in assay [3] were 10.1%, 9.98% and 11.4%, respectively.

With `CCNC[C@@H](O)[C@H](Cc1ccccc1)NC(=O)c1cc2c3c(c1)c(CC)cn3CCS(=O)(=O)N2C`, the inhibition in assay [1] was 0.67%; in assay [2], 0.11%; in assay [3], -0.02%.

Turning to `CC1CN(Cc2ccc(-c3ccc(-c4nc5ccccc5[nH]4)cc3)cc2)CC(C)O1` (stereo not drawn), the inhibition in assay [1] was found to be 6.34%; in assay [2], 6.82%; in assay [3], 4.66%.

Turning to `CCOc1ccc(N2C(N)=NC(N)=NC2(C)C)cc1`, the inhibition in assay [1] was 4.38%; in assay [2], 3.86%; in assay [3], 4.06%.

For the compound `COc1ccc2c(c1C1CCN(CCCCNC(=O)c3ccc(NC(=O)c4ccc(Cl)cc4)cc3)CC1)CCCC2`, the figures for the inhibition in assay [1], in assay [2] and in assay [3] were -1.16%, -1.03% and -1.07%, respectively.

For `N#Cc1ccc(CN2CCC(Oc3ccc(NC(=O)c4cccs4)cc3Cl)C2)cc1` (stereo not drawn), the inhibition in assay [1] is -0.24%; in assay [2], 3.89%; in assay [3], -0.2%.

Consider `COc1ccc2nccc(NC(=O)OC3CCC(NCc4ccc5c(n4)NC(=O)CS5)CC3)c2c1` (stereo not drawn), for which the inhibition stood at 4.53% in assay [1], 4.67% in assay [2] and 3.92% in assay [3].

With `O=C(NC1CCCCC1)N(Cc1ccc(-c2cccc(CNCc3ccc4c(c3)OCO4)c2)cc1)C1CCN(Cc2ccccc2)CC1`, the inhibition in assay [1] is 2.19%; in assay [2] it was 1.74%; in assay [3], 0.81%.

On to `O=C1NC(=S)N/C1=C/C=C/c1ccc([N+](=O)[O-])o1`, for which the inhibition was found to be 27.9% in assay [1], 30.9% in assay [2] and 5.12% in assay [3].

For the compound `Cc1cc2ncc(C(N)=O)c(Nc3ccc(N4CCOCC4)cc3)c2cc1S(C)(=O)=O`, the inhibition amounted to 1.97% in assay [1], 3.83% in assay [2] and 5.19% in assay [3].

On to `C=CCOC(=O)N1CCC(CNCc2ccc(-c3ccc(-c4nc5ccccc5[nH]4)s3)cc2)C1` (stereo not drawn), for which the inhibition in assay [1] worked out at 5.91%; in assay [2] it was 6.02%; in assay [3] it was 5.42%.

Consider `Fc1ccc(-c2nc(NCc3cccc(C(F)(F)F)c3)nn2-c2cccc(C(F)(F)F)c2)cc1C(F)(F)F`, for which the results for the inhibition in assay [1], in assay [2] and in assay [3] were 1.81%, 1.48% and 2.56%, respectively.

As to `Cc1cccc2nc(-c3ccc(-c4cccc(CN5CCCC5CN)c4)s3)[nH]c12` (stereo not drawn), the results for the inhibition in assay [1], in assay [2] and in assay [3] were 2.06%, -0.2% and -0.03%, respectively.

For `CCN(CC)CCN(Cc1ccc(-c2ccc(C(F)(F)F)cc2)cc1)C(=O)Cn1c(CCc2ccc(F)c(F)c2)nc(=O)c2ccccc21`, the inhibition is 1.89% in assay [1], 0.22% in assay [2] and 1.08% in assay [3].

Turning to `COc1ccc(NC(=O)C2c3ccccc3C(=O)N(CC(C)C)C2c2cccs2)cc1OC` (stereo not drawn), the inhibition in assay [1] was -0.36%; in assay [2], 0.34%; in assay [3], 0.28%.

As for `S=C(NCCc1ccccc1)Nc1ccc2ncsc2c1`, the inhibition in assay [1] is -0.85%; in assay [2], 1.14%; in assay [3], -0.73%.

Turning to `CC1CN(Cc2ccc(C#N)cc2)CCN1c1ccc(NC(=O)c2cccs2)cc1` (stereo not drawn), the inhibition in assay [1] stood at 8.47%; in assay [2], 8.63%; in assay [3], 8.98%.

Regarding `Cc1ccc(CCC(C)NCC(O)c2cccc(Cl)c2)cc1` (stereo not drawn), the inhibition worked out at 12.8% in assay [1], 13.1% in assay [2] and 11.1% in assay [3].

Regarding `CCCCn1c(N)c(N(Cc2ccco2)C(=O)C=Cc2cc(OC)c3c(c2)OCCO3)c(O)nc1=O`, the inhibition in assay [1] stood at 3.56%; in assay [2] it was 1.02%; in assay [3] it was 3.32%.

With `COc1ccc(C(C)Nc2nc(N)c3cc(OC)c(OC)cc3n2)cc1` (stereo not drawn), the results for the inhibition in assay [1], in assay [2] and in assay [3] were 4.72%, 4.66% and 4.42%, respectively.

Turning to `COc1ccccc1N=C1SC(=Cc2cn(CC(=O)N3CCCc4ccccc43)c3ccccc23)C(=O)N1C1CCCCC1`, the inhibition in assay [1] is 2.84%; in assay [2] it was 0.47%; in assay [3], -1.37%.

In the case of `Oc1cc(-c2nc(-c3ccccc3)[nH]c2-c2ccncc2)ccc1Cl`, the inhibition in assay [1] came to 4.1%; in assay [2] it was 1.67%; in assay [3], 1.44%.

With `CCCc1cc(OC)c(CC2c3cc(O)c(Cl)cc3CCN2C)cc1OC` (stereo not drawn), the inhibition in assay [1] was determined as 9.73%; in assay [2] it was 7.17%; in assay [3], 14.9%.

As for `COc1c(C2CCN(CCCCNC(=O)c3oc(-c4ccc(Cl)cc4)cc3CO)CC2)ccc2c1CCCC2`, the figures for the inhibition in assay [1], in assay [2] and in assay [3] were 1.58%, 1.81% and 3.08%, respectively.

In the case of `COc1ccc2nccc(N3CCC(SCCNCc4ccc5c(n4)NC(=O)CO5)C3)c2n1` (stereo not drawn), the results for the inhibition in assay [1], in assay [2] and in assay [3] were 0.4%, 2.93% and 2.08%, respectively.

Consider `c1ccc(CNCc2ccc(-c3cccc(-c4nc5ccccc5[nH]4)c3)cc2)cc1`, for which the inhibition in assay [1] is -1.6%; in assay [2], -1.2%; in assay [3] it was -1.62%.

`COc1ccc2nccc(NCC3(O)CCC(NCc4cc5c(cn4)OCCO5)CC3)c2n1` (stereo not drawn): the inhibition was -1.99% in assay [1], -1.9% in assay [2] and -2.58% in assay [3].

On to `CCCc1cc(NCC)nc(Nc2ccc(F)cc2)n1`, for which the results for the inhibition in assay [1], in assay [2] and in assay [3] were 15.6%, 6.64% and 3.2%, respectively.

For the compound `CN(Cc1ccc(-c2ccc(C(F)(F)F)cc2)cc1)C(=O)Cn1c(CCc2cccc(F)c2F)nc(=O)c2ccc(N3CCN(CCN4CCCCC4)CC3)nc21`, the inhibition in assay [1] is 7.76%; in assay [2], 7.16%; in assay [3], 3.71%.

For the compound `O=C(Nc1ccc(-c2nc3ccccc3[nH]2)cc1)c1ccc([N+](=O)[O-])s1`, the inhibition was 5.3% in assay [1], 7.89% in assay [2] and 3.02% in assay [3].

On to `O=C(NCCCCN1CCC(c2ccc3c(c2OCCCO)CCCC3)CC1)c1ccc(-c2ccc(C(F)(F)F)cc2)cc1`, for which the inhibition in assay [1] amounted to 1.13%; in assay [2] it was 3.02%; in assay [3] it was 2.9%.

Consider `Cc1ccc2c(c1)nc(N)n2C[C@H](O)c1ccccc1`, for which the figures for the inhibition in assay [1], in assay [2] and in assay [3] were 1.01%, 1.37% and 1.1%, respectively.

On to `Cc1cc(N2CCCC2)nc(Nc2ccc(NC(=O)COc3ccccc3)cc2)n1`, for which the inhibition in assay [1] came to 6.11%; in assay [2], 6.84%; in assay [3], 2.07%.

For the compound `CC1CN(c2ccnc3ccc(Sc4ccc(Oc5ccccc5)cc4)cc23)CC(C)N1` (stereo not drawn), the inhibition in assay [1] was 0.07%; in assay [2], 2.41%; in assay [3], -0.77%.

As for `Fc1ccc2[nH]c(-c3cccc(-c4cccc(CNCc5ccccc5)c4)c3)nc2c1`, the figures for the inhibition in assay [1], in assay [2] and in assay [3] were 0.07%, -0.96% and -0.93%, respectively.

As to `CC(=O)Nc1ccc(NC(=O)c2cc(-c3ccc(C)cc3O)n[nH]2)cc1`, the inhibition was -0.23% in assay [1], 7.7% in assay [2] and 0.4% in assay [3].

In the case of `CCNC(=O)Nc1cccc(-c2cccc(-c3nc4cccc(C)c4[nH]3)c2)c1`, the inhibition was 4.32% in assay [1], 2.2% in assay [2] and 3.06% in assay [3].

Turning to `CN(C)CCNc1nccc(N2CCc3ncnc(Nc4ccc(OCc5cccc(F)c5)c(Cl)c4)c3C2)n1`, the values for the inhibition in assay [1], in assay [2] and in assay [3] were 20%, 28.4% and 3.49%, respectively.

In the case of `CC(=O)Nc1ccc(Nc2ncc([N+](=O)[O-])c(Nc3ccccc3C(N)=O)n2)cc1`, the inhibition was 3.27% in assay [1], 1.61% in assay [2] and 1.93% in assay [3].

`CS(=O)(=O)c1ccc(-c2nc(NCC3CCCCC3)cc(C(F)(F)F)n2)cc1`: the inhibition in assay [1] was -0.02%; in assay [2], 1.77%; in assay [3] it was 0.16%.

On to `COc1nc2c(N3CCN(CCNCc4ccc5c(n4)NC(=O)CO5)CC3)ccnc2cc1F`, for which the values for the inhibition in assay [1], in assay [2] and in assay [3] were 4.21%, 2.44% and 0.39%, respectively.

In the case of `Nc1ccnc2ccc(NC(=O)CCCCCc3ccccc3)cc12`, the figures for the inhibition in assay [1], in assay [2] and in assay [3] were 1.43%, 0.96% and 1.99%, respectively.

With `Cc1cc(NC(=O)c2cccs2)ccc1OC1CCN(Cc2ccccc2)CC1`, the values for the inhibition in assay [1], in assay [2] and in assay [3] were 3.33%, 3.27% and 3.22%, respectively.

On to `COc1ccc(CNC2Cc3ccccc3C2)cc1-c1ccc(S(=O)(=O)NCc2ccccc2)s1`, for which the inhibition in assay [1] is 6.85%; in assay [2], 4.6%; in assay [3], 4.36%.

Turning to `CCCCCN1CCCC(CNS(=O)(=O)c2ccc(C(=O)Nc3ccc(C(F)(F)F)cc3)cc2)C1` (stereo not drawn), the inhibition in assay [1] is -1.01%; in assay [2] it was -0.37%; in assay [3], -0.42%.

In the case of `O=C(NC1CC1)c1cnc(N2CCC(Oc3ccc(Cl)cc3)CC2)c(Cl)c1`, the inhibition in assay [1] came out at 5.36%; in assay [2], 2.7%; in assay [3], 0.49%.

For `Fc1ccc(-c2cc3ncnc(N4CCN(CCN5CCCC5)CC4)c3s2)cc1`, the inhibition in assay [1] was 14.6%; in assay [2], 12.9%; in assay [3], 11.1%.

`COc1ccc(-c2ccc(NC(=O)c3ccc(F)cc3)cc2)cc1CN1CCCN(C)CC1`: the inhibition in assay [1] was 6.26%; in assay [2], 3.81%; in assay [3] it was 2.87%.

`Cc1cccc2nc(-c3ccc(-c4ccc(CNCCCNS(C)(=O)=O)cc4)s3)[nH]c12`: the inhibition is 7.9% in assay [1], 8.05% in assay [2] and 6.95% in assay [3].
